Rows were chosen to be rich in hits. Some 18% of all compounds tested hit in one or more screens of this group.
TDP1 block – TDP1 (human) enzyme inhibition; Q9NUW8; recombinant TDP1, AlphaScreen DNA substrate cleavage; Potency, µM (doses to about 130 µM), for inactives: at the highest dose activity change, negative = inhibition, usual class: inhibitors; 350,000 tested, 0.28% active; AID 485290; also: nearly all actives have a fitted effect of over 40% in size
Target sequence (Q9NUW8 whole entry, looked up): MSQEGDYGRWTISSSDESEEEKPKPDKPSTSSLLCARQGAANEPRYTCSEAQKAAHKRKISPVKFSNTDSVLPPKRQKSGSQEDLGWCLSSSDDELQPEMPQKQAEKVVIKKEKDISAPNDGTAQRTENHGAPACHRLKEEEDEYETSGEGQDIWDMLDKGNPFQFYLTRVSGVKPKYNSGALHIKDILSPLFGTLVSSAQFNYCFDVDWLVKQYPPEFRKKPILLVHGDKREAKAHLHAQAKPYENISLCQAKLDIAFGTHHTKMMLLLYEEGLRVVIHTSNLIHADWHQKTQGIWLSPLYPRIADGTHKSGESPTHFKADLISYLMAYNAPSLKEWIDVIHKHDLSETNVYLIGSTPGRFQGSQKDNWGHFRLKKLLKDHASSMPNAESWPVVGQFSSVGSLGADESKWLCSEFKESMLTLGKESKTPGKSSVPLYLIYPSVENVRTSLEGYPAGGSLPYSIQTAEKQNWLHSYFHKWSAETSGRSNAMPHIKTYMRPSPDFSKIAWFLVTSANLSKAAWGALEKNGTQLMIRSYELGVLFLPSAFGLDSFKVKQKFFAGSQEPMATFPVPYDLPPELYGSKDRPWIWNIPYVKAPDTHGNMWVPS
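Signal: AlphaScreen proximity between streptavidin donor and anti-FITC acceptor beads on intact substrate. Reaction: Tdp1 1 nM, substrate 15 nM final, 5 min RT after 15 min compound preincubation.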
DT40 TDP1 no CPT – qHTS for Inhibitors of human tyrosyl-DNA phosphodiesterase 1 (TDP1): qHTS in cells in absence of CPT. DT40 Tdp1-/- hTDP1 cells, no CPT, ATP luminescence, 48 h. Potency, µM (series often up to 46.2 µM), for the others: top-dose activity change, negative = growth inhibition, hits mostly inhibitors. 420,000 tested, 15% active. AID 686978, 2013; also: nearly all actives have a fitted effect of over 55% in size
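DT40 Tdp1-/-;hTDP1 cells, no CPT (DMSO vehicle only), 400 cells/well; compounds pin-transferred; ≥48 hr, 37 °C; CellTiter-Glo 30 min RT dark, luminescence read.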
TDP1 cell CPT – DT40-hTDP1 cell growth loss with CPT | chicken DT40 Tdp1-/-;hTDP1 cells + 20 nM CPT, ATP luminescence, 48 h | 420,000 tested, 12% active | Potency, µM (doses to about 46.2 µM), inactives show top-dose activity change, negative = growth inhibition, most hits filed as inhibitors | AID 686979; also: nearly all actives have a fitted effect of over 55% in size
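Cell growth measured by CellTiter-Glo luminescence after a minimum 48 h, 37 C compound exposure with 20 nM CPT in Tdp1-knockout DT40 cells stably expressing hTDP1, seeded 400/well; qHTS titration format.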
KAT2A inh – inhibitors of human GCN5L2 histone acetyltransferase. Q92830. GCN5L2 HAT assay, ThioGlo1 CoA-SH fluorescence. Potency, µM (highest dose often 58.9 µM), for inactives: top-dose activity change, negative = inhibition, hits mostly inhibitors. 390,000 tested, 0.21% active. AID 504327
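Enzyme at 20nM final was mixed with library compounds for 15 min at room temperature. Peptide H3(1-25) at 75uM, acetyl-CoA at 70uM and ThioGlo1 at 50uM were then added. Plates were read immediately and after 20 min (Ex340nm/Em540nm).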
VDR inh – inhibitors of human vitamin D receptor | P11473 | Potency, µM, for the others: max response, negative = inhibition, most hits filed as inhibitors | 400,000 tested, 0.93% active | VDR-SRC2-3 peptide fluorescence polarization, 2 h | AID 504847
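The screen uses fluorescence polarization to detect compounds that interfere with recruitment of the SRC2-3 coactivator peptide to VDR; plates are read after 2 h at room temperature.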
PLK1 PBD block – inhibitors of human PLK1 polo-box domain binding. Plk1 PBD binding of FITC phosphopeptide, fluorescence polarization. P53350. Potency, µM, for the others: max response, negative = inhibition, actives largely listed as inhibitors. AID 720504. 360,000 tested, 2.8% active; also: series mostly up to about 57 µM; nearly all actives have a fitted effect of over 65% in size
* hit, by the source's call; ! = not active in a repeat; [ ] = another dose, or the depositor's remark. Calls follow the shape of the dose curve; as a rule, active = well fitted curve in the direction sought with a large enough effect; inconclusive = small, poorly fitted or top-dose-only effect, or another doubt; inactive = no such curve, though single readings can be large; an effect the other way counts as inactive or inconclusive. % is scaled to controls: 0 for no effect and ±100 for the full control effect; potency is read from the fitted curve at half-maximal effect.

Screening CCOc1ccc(CCNC(=O)CCc2c(C)nc3ncnn3c2C)cc1OCC returned TDP1 block 5%, DT40 TDP1 no CPT 2%, TDP1 cell CPT -23%, KAT2A inh -6%, VDR inh 12% and PLK1 PBD block -6%.
Screening Cc1cc(C)c2c(=O)c3c(oc2c1)C(=O)N(Cc1ccc(F)cc1)C3c1cccc(O)c1 (stereo not given) returned TDP1 block 2%, DT40 TDP1 no CPT 12µM*, TDP1 cell CPT 23µM*, KAT2A inh -8% and VDR inh 0%.
Screening Clc1cccc(N2CCN(CCCN3CCN(c4ccccc4)CC3)CC2)c1 returned DT40 TDP1 no CPT inconclusive, TDP1 cell CPT 26µM*, VDR inh 30% and PLK1 PBD block -4%.
`CNc1nc(NCc2cccc(OC)c2)c2sccc2n1` gave DT40 TDP1 no CPT 10µM*, TDP1 cell CPT 7.3µM* and PLK1 PBD block 3%.
Screening COc1ccc(NC(=O)C2CCN(c3nc(-c4ccc(OC)cc4)no3)CC2)cc1 returned DT40 TDP1 no CPT inconclusive, TDP1 cell CPT inconclusive, KAT2A inh 6%, VDR inh 9% and PLK1 PBD block -11%.
For CN(C(=O)CN1C(=O)/C(=C/c2ccc(F)cc2)SC1=S)C1CCS(=O)(=O)C1 (stereo not given) the results were TDP1 block 3%, DT40 TDP1 no CPT inconclusive, TDP1 cell CPT inconclusive, KAT2A inh -15%, VDR inh 11% and PLK1 PBD block inconclusive.
For O=C1[C@H](Cc2ccccc2)NCCCC[C@@H](c2ccco2)N1Cc1ccccc1 the results were DT40 TDP1 no CPT 13µM*!, TDP1 cell CPT inconclusive, VDR inh -5% and PLK1 PBD block -10%.
`Cc1cccn2c(=O)c3cc(C(=O)NCC4CCCO4)c(=N)n(C4CCCC4)c3nc12` (stereo not given) gave TDP1 block -2%, DT40 TDP1 no CPT inconclusive, TDP1 cell CPT 0%, KAT2A inh -5%, VDR inh 1% and PLK1 PBD block -18%.
For O=C(NCc1ccccc1Cl)c1ccc(NC(=O)c2nsc3ccccc23)cc1 the results were TDP1 block 0%, DT40 TDP1 no CPT 18µM*, TDP1 cell CPT 18µM*, KAT2A inh -5% and VDR inh 1%.
`O=C(c1cccc2ccccc12)C1CCCN(C(=O)c2ccc(N3CCOCC3)cc2)C1` (stereo not given) gave TDP1 block 6%, DT40 TDP1 no CPT 23µM*, TDP1 cell CPT inconclusive, KAT2A inh -1%, VDR inh -14% and PLK1 PBD block inconclusive.
Screening COc1ccc2nc(N3CCCC(C(=O)NCCc4ccc(OC)c(OC)c4)C3)sc2c1 (stereo not given) returned TDP1 block -4%, DT40 TDP1 no CPT 13µM*, TDP1 cell CPT inconclusive, KAT2A inh -5%, VDR inh -6% and PLK1 PBD block 1%.
`Cc1ccc2oc(=O)c3cnn(CC(=O)N4CCN(c5ccc(F)cc5)CC4)c3c2c1` gave TDP1 block -4%, DT40 TDP1 no CPT -13%, TDP1 cell CPT 2%, KAT2A inh 1% and VDR inh -29%.
`CC(=O)Nc1ccc(NC(=O)CSc2nc3ccccc3nc2N2CCOCC2)cc1` gave TDP1 block -1%, DT40 TDP1 no CPT -23%, TDP1 cell CPT -24%, KAT2A inh -6% and VDR inh inconclusive.
Screening C=CC(C)N1C(=O)S/C(=C\c2ccc(N3CCOCC3)cc2C)C1=O (stereo not given) returned TDP1 block 1%, DT40 TDP1 no CPT 13µM*, TDP1 cell CPT 21µM*, KAT2A inh -12%, VDR inh -14% and PLK1 PBD block inconclusive.
CCOC(=O)C1=C(C)NC(=O)NC1c1ccc(Br)o1 (stereo not given) was read as TDP1 block 2%, DT40 TDP1 no CPT -13%, TDP1 cell CPT 38%, KAT2A inh -1%, VDR inh -16% and PLK1 PBD block -6%.
For CCC(C)Sc1cc(-c2nc3cc(C)ccn3c2NC2CCCCC2)ccc1OC (stereo not given) the results were TDP1 block 2%, DT40 TDP1 no CPT 21µM*, TDP1 cell CPT 21µM*, KAT2A inh -26%, VDR inh -3% and PLK1 PBD block -5%.
`O=C(c1cc(S(=O)(=O)N2CCOCC2)ccc1F)N(Cc1nnc(-c2ccccc2Cl)o1)C1CC1` gave TDP1 block 0%, DT40 TDP1 no CPT inconclusive, TDP1 cell CPT inconclusive, KAT2A inh -2%, VDR inh -1% and PLK1 PBD block -5%.
CCN1C(=NCCc2ccc(Br)cc2)N[C@@H](c2ccccc2)[C@H](C(=O)OC)[C@H]1C was read as TDP1 block 1%, DT40 TDP1 no CPT 18µM*, TDP1 cell CPT 23µM*, KAT2A inh -4%, VDR inh -18% and PLK1 PBD block -2%.
Screening O=C(/C=C/c1cn(-c2ccccc2)nc1-c1ccc2c(c1)OCCO2)NCCO returned TDP1 block 5%, DT40 TDP1 no CPT -14%, TDP1 cell CPT -3%, KAT2A inh -5%, VDR inh 10% and PLK1 PBD block inconclusive.
For CCC(=O)Oc1ccc(C(=O)Nc2ccc3c(c2)C(=O)N(C2CCCCC2)C3=O)cc1 the results were TDP1 block 1%, DT40 TDP1 no CPT 15µM*, TDP1 cell CPT 21µM*, KAT2A inh -2%, VDR inh 9% and PLK1 PBD block 2%.
Screening O=c1[nH]ccc2c(S(=O)(=O)N3CCCNCC3)cccc12 returned TDP1 block 11%, KAT2A inh -10% and VDR inh -5%.
c1ccc(Nc2nc(NCCN3CCOCC3)nc(Nc3ccccc3)n2)cc1 was read as DT40 TDP1 no CPT inconclusive, TDP1 cell CPT inconclusive, KAT2A inh -3%, VDR inh 4% and PLK1 PBD block -8%.
For Cn1c(=O)c(-c2ccc(Cl)cc2)nc2cnc(Nc3ccccc3)nc21 the results were DT40 TDP1 no CPT 13%, TDP1 cell CPT 6%, KAT2A inh -8% and VDR inh 12%.
COc1ccccc1CNC(=O)CCNS(=O)(=O)c1ccc2c(c1)CCCC(=O)N2 was read as TDP1 block 1%, KAT2A inh -2% and VDR inh 4%.
`COc1ccc(C)cc1Nc1n[n+](-c2ccccc2)c(-c2ccc(OC)c(OC)c2OC)s1` gave DT40 TDP1 no CPT 18µM*, TDP1 cell CPT 16µM*, KAT2A inh -2%, VDR inh -5% and PLK1 PBD block -13%.
COc1cc2sc3ccc(-c4ccc5[nH]ccc5c4)cc3c(=O)c2cc1OC was read as DT40 TDP1 no CPT 5.8µM*, TDP1 cell CPT 5.8µM*, VDR inh 2% and PLK1 PBD block -6%.
